Bioassay records (PubChem)
KB-3-1 cytotox = KB-3-1 parental cell cytotoxicity | KB-3-1 viability, CellTiter-Glo ATP luminescence, 72 h | Potency, µM (doses to about 46.1 µM), usual class: cytotoxic | actives 1.4% (n = 400,000); further: nearly all actives have a fitted effect of over 60% in size
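Using CellTiter-Glo luminescence, growth of non-resistant KB-3-1 adenocarcinoma cells is assessed 72 h after pin-tool compound addition at 37 °C. Normalized responses across the concentration series yield fitted curves.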
HT1080 IDH1KD tx = toxicity to HT-1080 IDH1 knockdown cells (counter line); HT-1080 IDH1 knockdown viability, ATP luminescence, 48 h; Potency, µM (titrated, usually from 46.1 µM), hits mostly cytotoxic; actives 2% (n = 360,000)
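Luminescent ATP read-out (CellTiter-Glo, 10 min at room temperature) after 48 h compound exposure at 37 °C gave viability of IDH1-knockdown HT-1080 cells. Activity was normalised to DMSO and cell-free wells, then fitted as concentration-response curves.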
HT1080NT lethal = kills 2HG-producing HT-1080-NT fibrosarcoma cells. HT-1080-NT fibrosarcoma viability, CellTiter-Glo ATP luminescence, 48 h. Potency, µM (highest dose often 46.1 µM), most hits filed as cytotoxic. actives 1.6% (n = 360,000). AID 686970;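 further: NT is the 2HG producing partner of a matched IDH1 knockdown line; nearly all actives have a fitted effect of over 55% in size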
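Toxicity toward the 2HG-producing NT line was scored as %Activity, normalised to DMSO and no-cell wells, from CellTiter-Glo luminescence after 48 hours' treatment.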
KB-V1 cytotox = KB-V1 MDR subline cytotoxicity. KB-V1 MDR cells viability, CellTiter-Glo, 72 h. Potency, µM (titrated, usually from 46.1 µM), hits mostly cytotoxic. actives 3.4% (n = 400,000). AID 1347076; further: nearly all actives have a fitted effect of over 60% in size
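KB-V1 cells (P-gp-expressing MDR subline of KB-3-1) in phenol-red-free DMEM with 10% FBS were exposed to library compounds over a concentration series for 72 h at 37 degrees C. Viability read by CellTiter-Glo luminescence; concentration-effect curves fitted after normalization.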
Hits are given with their value; - = inactive; ? = inconclusive; . = not tested or not shown; ! = a repeat was not active. Only some compounds are listed: those with a hit (about 5.7% of all), similar ones and a draw of the others. The call rests on the fitted dose curve; in most records, active means well fitted curve in the direction sought with a large enough effect; inconclusive means small, poorly fitted or top-dose-only effect, or another doubt; inactive means no such curve, though single readings can be large; an effect the other way counts as inactive or inconclusive.

SMILES | KB-3-1 cytotox | HT1080 IDH1KD tx | HT1080NT lethal | KB-V1 cytotox
Cc1cccc(OCCNc2cc(N3CCN(C)CC3)ccc2[N+](=O)[O-])c1 | ? | - | - | 16µM
Cc1cc(Nc2ccc(Cl)cc2)nc(NCc2ccccc2)n1 | ? | ? | ? | 20.6µM
CCCc1c(-c2ccc(Cl)cc2)ncn1Cc1cccc(-c2ccccc2)c1 | 16.4µM | ? | ? | ?
O=C(NCc1cccc(F)c1)c1cccc(NC(=O)c2nsc3ccccc23)c1 | ? | . | . | -
COc1ccc(OC)c(C(=O)CN2C(=O)N(c3ccc(C)cc3)S(=O)(=O)c3ccccc32)c1 | - | . | . | -
Cc1ccc(C)c(-n2cc(CNCCCn3cccn3)c(-c3ccccc3)n2)c1 | - | ? | 21µM | -
COc1ccc(CCn2c(=O)c3ccccc3n(CC(=O)Nc3cccc(C)c3)c2=O)cc1OC | - | . | . | -
Nc1ccc2c(C(F)(F)F)cc(C(F)(F)F)nc2n1 | - | - | - | ?
CN(c1ccccc1)S(=O)(=O)c1cccc(C(=O)Nc2nccs2)c1 | - | - | - | ?
Cc1ccc(S(=O)(=O)Nc2ccccc2C(=O)Nc2nc(-c3ccc(F)cc3)cs2)cc1 | 11.6µM | ? | ? | 2.59µM
Cc1ccc(Nc2c3c(nc4ccccc24)CCC3)cc1F | 20.6µM | . | . | -
CC(=O)N1CCN(c2nnc(-c3ccc(C)cc3)c3ccccc23)CC1 | - | - | - | ?
CCCC12CN3CC(CCC)(CN(C1)C3c1ccccc1)C2=O (stereo not drawn) | - | . | . | -
CC(SCc1ccccc1)C(=O)Nc1ccc2c(c1)OCO2 (stereo not drawn) | - | - | - | 18µM
COc1ccc(C(=O)Nc2ncnc3nc[nH]c23)cc1 | - | . | . | -
COc1nc(Oc2ccc(=O)n(-c3ccccc3)n2)nc(N(C)C)n1 | - | . | . | -
COc1ccc2c(c1)c1c(c(=O)n(-c3cccc(C)c3)c(=O)n1Cc1cccc(Cl)c1)n2C | - | . | . | -
O=C(NNC(=O)c1ccccc1Br)c1ccc(SCC2CCCO2)c([N+](=O)[O-])c1 (stereo not drawn) | - | - | - | 23µM
O=C(Cn1nc(-c2nn(CC(=O)c3ccccc3)c3[n+]2CCCCC3)[n+]2c1CCCCC2)c1ccccc1 | - | - | - | ?
O=C(N[C@H]1CCC(=O)N(CCSc2ccc(Br)cc2)CC1)OCc1ccccc1 | ? | ? | ? | 21µM!
Cc1nc2ncnn2c(Nc2ccc3c(c2)OCO3)c1Cc1ccccc1 | ? | - | - | 16.4µM
CC(=O)c1c(C)oc2c1cc(NS(=O)(=O)c1ccc(C(C)(C)C)cc1)c1ccccc12 | - | . | . | -
O=C(NCCN1CCOCC1)c1noc2c1CCc1ccccc1-2 | - | - | - | 12µM
Cc1nnc(SCC(=O)N2c3ccccc3C(C)(c3ccccc3)CC2(C)C)s1 (stereo not drawn) | 16.4µM | - | - | 8.2µM
Cc1ccc(CCNC(=O)NCc2noc3ccc(C)cc23)cc1 | - | . | . | -
SMILES | KB-3-1 cytotox | HT1080 IDH1KD tx | HT1080NT lethal | KB-V1 cytotox
CCOC(=O)c1cccc(NC(=O)CSc2nc3ccccc3c(=O)n2CCOC)c1 | - | - | - | 4.6µM
Cn1c(=O)c2c(nc(NCCc3ccccc3)n2Cc2ccc(Cl)c(Cl)c2)n(C)c1=O | - | . | . | -
COc1ccc(-c2csc3ncnc(NCCN4CCOCC4)c23)cc1 | ? | 21µM | 23µM | ?
CCOC(=O)CSC1=C(C#N)C(c2ccc(Cl)cc2)CC(=O)N1 (stereo not drawn) | - | - | - | -
CCCS(=O)(=O)N1CCC(N2CCN(Cc3ccc(F)cc3)C(=O)C2=O)CC1 | - | . | . | -
COc1ccc(NC(=O)C(=O)NCC(c2cccnc2)N2CCc3ccccc3C2)cc1 (stereo not drawn) | - | . | . | -
COc1cccc(C2C(C(=O)Nc3ccccc3OC)=C(C)Nc3nc4ccccc4n32)c1 (stereo not drawn) | - | . | . | ?
